PTHR1 ag: PTHR1 (human) receptor agonism. HEK293 GP2 PTHR1 cells, GloSensor cAMP luminescence, 1 h. Potency, µM (series often up to 115 µM), without a hit: at the highest dose activation, actives largely listed as activators. hit rate 0.075% among 410,000; further: nearly all actives have a fitted effect of over 55% in size
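HEK-293-derived GP2 cells expressing PTHR1 and a GloSensor cAMP reporter, 3,000/well, plated overnight, given luciferin plus IBMX (each 0.5 mM as added) for 1 h at 37 °C, then compound for 1 h at 37 °C. Luminescence was read after 15 min at room temperature.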
GLS inh: glutaminase GLS (human) inhibition; GLS enzymatic activity, qHTS titration; Potency, µM (doses to about 45.5 µM), for the others: at the highest dose activity change, negative = inhibition, hits mostly inhibitors; hit rate 0.21% among 410,000; further: on the % scale 0 is the no-effect control and ±100 the full control effect
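Enzyme dispensed in phosphate buffer (45 mM, pH 8.2, 0.02% Tween-20), compounds pinned in, then 1 mM L-glutamine solution and the glutamate oxidase–HRP–Amplex Red mix added; fluorescence read immediately and again after 30 min at room temperature.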
ALOX12 inh: inhibitors of human 12S-lipoxygenase ALOX12 | hit rate 1.1% among 580,000 | P18054 | Potency, µM (series often up to 108 µM), for inactives: at the top dose activity change, negative = inhibition, most hits filed as inhibitors | AID 1671190 | purified 12hLO, xylenol orange hydroperoxide absorbance; further: on the % scale 0 is the no-effect control and ±100 the full control effect
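Purified human 12hLO (150 nM final) in 25 mM Hepes, 0.01% Triton X-100, pH 7.0 was preincubated 15 min at room temperature with compound. Then 40 uM arachidonic acid was added, 30 min. Hydroperoxide was read by Fe-XO absorbance ratio 573/405 nm.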
GRP78 ERSR act: induces the endoplasmic reticulum stress response in human glioma cells. U87-MG GRP78 promoter luciferase reporter, 16 h. Potency, µM, without a hit: at the highest dose activation, most hits filed as activators. hit rate 0.02% among 420,000. AID 602332; further: series mostly up to about 76 µM; % of control where 0% means no effect; nearly all actives have a fitted effect of over 35% in size
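Stably transfected U87-MG glioma cells carrying a GRP78-based luciferase sensor; 16 h compound incubation. Luminescence end-point read 10 min after Bright-Glo addition at room temperature.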
GLP-1R inv ag: GLP-1 receptor (human) inverse agonism | AID 624417 | P43220 | HEK293 GLP-1R CRE-luciferase, luminescence, 24 h; GLP-1R form is constitutively active | Potency, µM (highest dose often 38.3 µM), inactives show at the highest dose activity change, negative = inhibition, usual class: inhibitors | hit rate 1.6% among 410,000; further: on the % scale 0 is the no-effect control and ±100 the full control effect; nearly all actives have a fitted effect of over 55% in size
Target sequence (P43220 whole entry, looked up): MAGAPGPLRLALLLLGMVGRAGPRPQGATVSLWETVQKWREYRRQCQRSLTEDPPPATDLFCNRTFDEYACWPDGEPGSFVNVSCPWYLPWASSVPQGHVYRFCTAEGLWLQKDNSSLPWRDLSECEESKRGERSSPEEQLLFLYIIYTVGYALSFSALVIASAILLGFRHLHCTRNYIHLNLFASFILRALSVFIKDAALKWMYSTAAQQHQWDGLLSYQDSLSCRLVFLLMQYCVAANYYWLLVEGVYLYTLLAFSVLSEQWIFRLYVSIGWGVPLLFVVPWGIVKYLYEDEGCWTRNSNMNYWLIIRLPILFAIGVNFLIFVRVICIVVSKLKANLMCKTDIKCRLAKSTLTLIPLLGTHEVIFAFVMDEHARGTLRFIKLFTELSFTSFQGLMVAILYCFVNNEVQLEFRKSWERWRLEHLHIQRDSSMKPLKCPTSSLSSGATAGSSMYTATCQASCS
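Using stably transfected HEK293 (constitutively active GLP-1R, cAMP-luciferase reporter), compounds were incubated 24 hr and luciferase measured by luminescence.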
GLP-1R agonist: agonists of human GLP-1 receptor; P43220; HEK293 GLP-1R CRE-luciferase, luminescence, 4-6 h; cells express a hypersensitive GLP-1R form; Potency, µM (highest dose often 45.6 µM), for inactives: at the highest dose activation, actives largely listed as activators; hit rate 0.007% among 380,000; AID 624172; further: % of control where 0% means no effect
An asterisk follows results filed as active; [ ] = dose if it differs, or a comment. A selection: hits, their analogues and other compounds. The true share with any hit is near 2.3%. The call rests on the fitted dose curve; in most records, active means well fitted curve in the direction sought with a large enough effect; inconclusive means small, poorly fitted or top-dose-only effect, or another doubt; inactive means no such curve, though single readings can be large; an effect the other way counts as inactive or inconclusive. Potency means the concentration at half of the fitted maximal effect.

How did Cc1c(Cc2ccccc2)c(=O)oc2c(C)c(OS(C)(=O)=O)ccc12 do in these assays?
ALOX12 inh: 1%

How did Cc1ccccc1NC(=O)c1c([N+](=O)[O-])c(C(C)(C)C)nn1C do in these assays?
PTHR1 ag: inactive; GLS inh: -8%; ALOX12 inh: 10%; GRP78 ERSR act: -2%; GLP-1R inv ag: inconclusive; GLP-1R agonist: 3%

Results for CCOc1ccc(-c2cc3c(N4CCC(C(=O)NCc5cccs5)CC4)nccn3n2)cc1 ?
ALOX12 inh: 18%

How did CS(=O)(=O)c1ccc(C(=O)Nc2c(Cl)cc(NC(=O)c3cnccn3)cc2Cl)cc1 do in these assays?
ALOX12 inh: -3%

How did CCOC(=O)c1ccc(N2C(=O)c3[nH]nc(-c4ccc(OC)cc4)c3C2c2cccc(O)c2)cc1 (configuration not stated) do in these assays?
PTHR1 ag: -49%; GLS inh: -1%; ALOX12 inh: 0%; GRP78 ERSR act: -10%; GLP-1R inv ag: inconclusive; GLP-1R agonist: -2%

How did CCc1ccccc1Nc1ncnc2c1cnn2-c1ccc(Cl)cc1 do in these assays?
PTHR1 ag: -17%; GLS inh: -12%; ALOX12 inh: inconclusive; GRP78 ERSR act: -2%; GLP-1R inv ag: inconclusive

How did COc1ccc(CCNC(=O)c2ccc3c(c2)nc2n3CCCCC2)cc1OC do in these assays?
PTHR1 ag: -42%; GLS inh: 8%; ALOX12 inh: -1%; GRP78 ERSR act: -3%; GLP-1R inv ag: 34%

What do the screens show for `N#Cc1ccc(NC(=O)CNc2cc(S(=O)(=O)N3CCCCC3)ccc2N2CCCCC2)cc1`?
ALOX12 inh: 16µM*

How did CC(=O)c1cccc(NC(=S)NC(=O)c2cccc(C)c2)c1 do in these assays?
PTHR1 ag: -24%; GLS inh: 15%; ALOX12 inh: 32µM*; GRP78 ERSR act: 4%; GLP-1R inv ag: 0%; GLP-1R agonist: 9%

Results for O=C(C1=C(Nc2ccc(N3CCCC3)c(Cl)c2)c2ccccc2S1(=O)=O)N1CCOCC1 ?
ALOX12 inh: 0%

How did COC(=O)[C@H](CC(C)C)N(Cc1cn(Cc2ccc(C)cc2)nn1)S(=O)(=O)c1ccccc1Br do in these assays?
ALOX12 inh: 8.9µM*

Results for CCc1ccccc1NC(=O)CN(c1ccc(C)c(C)c1)S(=O)(=O)c1ccsc1C(=O)OC ?
ALOX12 inh: -4%

Results for Cc1ccsc1CCN1C(=O)N(c2ccccc2)C(=O)C1CC(=O)Nc1ccc(Cl)cc1 (configuration not stated) ?
PTHR1 ag: -95%; GLS inh: -1%; ALOX12 inh: inconclusive; GRP78 ERSR act: 1%; GLP-1R inv ag: 10µM*

How did COc1ccc(C(CNC(=O)c2cc(S(=O)(=O)N3CCN(c4ccccc4)CC3)ccc2Cl)N(C)C)cc1 (configuration not stated) do in these assays?
PTHR1 ag: -37%; GLS inh: 14%; ALOX12 inh: -6%; GRP78 ERSR act: -1%; GLP-1R inv ag: 10µM*; GLP-1R agonist: -2%

How did CC(C)CC(=O)NC(=S)Nc1ccc(N2CCN(C(=O)c3cccs3)CC2)cc1 do in these assays?
PTHR1 ag: -10%; GLS inh: -6%; ALOX12 inh: inconclusive; GRP78 ERSR act: -5%; GLP-1R inv ag: 10µM*; GLP-1R agonist: 11%

Results for O=C(Nc1ccccc1)C1=C[C@H](c2csc3ccccc23)C[C@H](OCc2ccc(CO)cc2)O1 ?
PTHR1 ag: inactive; GLS inh: 10%; ALOX12 inh: 1%; GRP78 ERSR act: -4%; GLP-1R inv ag: 10µM*; GLP-1R agonist: -9%

How did O=C(NC1CCCCC1)N[C@H]1CO[C@H]2[C@@H]1OC[C@@H]2n1nnnc1-c1ccc2c(c1)OCO2 do in these assays?
ALOX12 inh: 45µM*

Results for CCOc1ccc(/C=N/Nc2nc(C)cs2)c(O)c1 ?
PTHR1 ag: -74%; GLS inh: 18%; ALOX12 inh: inconclusive; GRP78 ERSR act: 4%; GLP-1R inv ag: 4µM*; GLP-1R agonist: -7%

Results for Cc1ccc(NNC(=O)c2cc(C(C)(C)C)nn2Cc2ccccc2)cc1 ?
PTHR1 ag: inactive; GLS inh: inconclusive; ALOX12 inh: inconclusive; GRP78 ERSR act: -2%; GLP-1R inv ag: 3.2µM*; GLP-1R agonist: -1%

What do the screens show for `CN(C)S(=O)(=O)c1cccc(-n2sc3ccccc3c2=O)c1`?
PTHR1 ag: -10%; GLS inh: inconclusive; ALOX12 inh: 1.8µM*; GRP78 ERSR act: -9%; GLP-1R inv ag: 1%; GLP-1R agonist: 3%

Results for CC(C)(C)C(=O)N1CCC(c2nn(-c3ccc(Cl)cc3)c(=O)[nH]2)CC1 ?
ALOX12 inh: 3%

Results for CC(C(=O)Nc1ccc2c(c1)OCO2)N(c1ccc(Cl)cc1)S(C)(=O)=O (configuration not stated) ?
PTHR1 ag: -9%[57.5 µM]; GLS inh: -1%; ALOX12 inh: -16%; GRP78 ERSR act: -4%; GLP-1R inv ag: 10µM*; GLP-1R agonist: -6%

How did N#Cc1ccc(/C=C/C(=O)N2CCCCC2c2ccc(C(F)(F)F)cc2)cc1 (configuration not stated) do in these assays?
ALOX12 inh: 1%

What do the screens show for `COC(=O)C1=C(C)OC(N)=C(C#N)C1c1ccc(-c2ccccc2)cc1` (configuration not stated)?
ALOX12 inh: 35µM*

What do the screens show for `Cc1ccc2nc(-c3ccc(N)cc3)sc2c1`?
PTHR1 ag: -89%; GLS inh: 13%; ALOX12 inh: 0%; GRP78 ERSR act: -12%; GLP-1R inv ag: 4.5µM*; GLP-1R agonist: -6%

How did Cn1ncc2c(N3CCN(S(N)(=O)=O)CC3)nc(-c3cccnc3)nc21 do in these assays?
ALOX12 inh: 28%

What do the screens show for `COc1ccc(S[C@]2(c3nc(C)no3)CC(=O)N(c3ccc(OC)cc3)[C@@H]2c2ccc(OC)cc2)cc1`?
ALOX12 inh: 14µM*

How did Cc1cccc(C(=O)N2CCC(=O)N([C@H](COCc3cccc(C(F)(F)F)c3)Cc3ccccc3)CC2)c1 do in these assays?
PTHR1 ag: -33%; GLS inh: 1%; ALOX12 inh: inconclusive; GRP78 ERSR act: -3%; GLP-1R inv ag: 11µM*; GLP-1R agonist: 0%

Results for O=C(COC(=O)c1cc([N+](=O)[O-])ccc1Cl)c1cc2ccccc2o1 ?
ALOX12 inh: 40µM*

How did Cc1ccc(C)c(S(=O)(=O)N2CCCC2c2nc3ccccc3[nH]2)c1 (configuration not stated) do in these assays?
ALOX12 inh: -4%
